Assay results taken from PubChem BioAssay (Tox21).
Results filed as inconclusive are left out. Active and inactive are the calls of the source. The call rests on the fitted dose curve.

These compounds were tested against Peroxisome proliferator-activated receptor delta (Homo sapiens) (UniProt Q03181) (assay: qHTS assay to identify small molecule agonists of the peroxisome proliferator-activated receptor delta (PPARd) signaling pathway (AID 743212)). Conditions: HEK293H PPARd-UAS-bla, beta-lactamase FRET ratio, 17 h; series mostly up to 62.6 µM.
Peroxisome proliferator-activated receptor delta (Homo sapiens), sequence (Q03181 whole entry, looked up): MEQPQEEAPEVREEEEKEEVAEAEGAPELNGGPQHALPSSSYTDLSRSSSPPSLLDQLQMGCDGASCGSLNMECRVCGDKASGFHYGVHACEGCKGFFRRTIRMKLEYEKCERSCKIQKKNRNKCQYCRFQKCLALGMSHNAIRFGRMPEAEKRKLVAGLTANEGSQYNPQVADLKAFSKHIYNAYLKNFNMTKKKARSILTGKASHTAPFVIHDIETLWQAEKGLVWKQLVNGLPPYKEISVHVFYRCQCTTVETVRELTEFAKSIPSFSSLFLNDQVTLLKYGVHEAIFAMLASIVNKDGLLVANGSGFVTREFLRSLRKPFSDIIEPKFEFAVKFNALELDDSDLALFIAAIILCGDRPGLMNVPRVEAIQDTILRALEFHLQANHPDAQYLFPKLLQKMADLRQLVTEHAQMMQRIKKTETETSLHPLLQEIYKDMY
Source text: U.S. Tox21 Program National Center for Advancing Translational Sciences [NCATS] NIH Chemical Genomics Center [NCGC] U.S. Environmental Protection Agency [EPA] National Institutes of Environmental Health Sciences [NIEHS] National Toxicology Program [NTP] U.S. Food and Drug Administration [FDA] Tox21 Assay Overview: The peroxisome proliferator-activated receptors (PPARs) are lipid-activated transcription factors of the nuclear receptor superfamily with three distinct subtypes namely PPAR alpha, PPAR delta (PPARd) and PPAR gamma. All these subtypes heterodimerizes with Retinoid X receptor (RXR) and have different physiological functions. […] To identify the compounds that activate PPAR-delta signaling, GeneBLAzer PPAR delta UAS-bla HEK293H cell line (Invitrogen, Carlsbad, CA, USA) containing a beta-lactamase reporter gene under the control of an Upstream Activator Sequence (UAS) was used to screen the Tox21 compound library.
Tox21 Assay Protocol Summary: PPARd-bla cells were dispensed at 3000 cells/6uL/well in 1536-well black wall/clear bottom plates using a Multidrop Combi (Thermo Fisher Scientific, Waltham, MA) dispenser. After the assay plates were incubated at 37 C and 5% CO2 for 5 h, 23 nL of compounds dissolved in DMSO, positive controls or DMSO only was transferred to the assay plate by a Pintool station (Kalypsys, San Diego, CA). The assay plates were incubated at 37C for 17 h. After 1 uL of LiveBLAzerTM B/G FRET substrate was added using a Bioraptr Flying Reagent Dispenser (FRD) workstation (Beckman Coulter, Indianapolis, IN, USA), the plates were incubated at room temperature for 2 h, and fluorescence intensity was measured by an Envision plate reader (PerkinElmer, Shelton, CT).

Structure (SMILES)	outcome
CCCC(C)=O	inactive
c1ccc(OCCOc2ccccc2)cc1	inactive
Cc1ccc2oc(=O)ccc2c1	inactive
CCCCCCCCC/C=C/CC1CC(=O)OC1=O (stereo not given)	inactive
O=C(O)c1ccccc1C(c1ccc(O)cc1)c1ccc(O)cc1	inactive
CC(=O)Nc1ccccc1	inactive
Cc1cccc(O)c1	inactive
O=C(OCCOCCOC(=O)c1ccccc1)c1ccccc1	inactive
CCN(CC)CCCC(C)Nc1ccnc2cc(Cl)ccc12 (stereo not given)	inactive
ON=C1CCCCC1	inactive
CCCCC(CC)CO (stereo not given)	inactive
O=c1[nH]nnc2ccccc12	inactive
OCC(CO)(CBr)CBr	inactive
Cc1ccc(S(N)(=O)=O)cc1	inactive
CC(C)(N)CO	inactive
Nc1ccccc1[N+](=O)[O-]	inactive
CN(C)CCCN	inactive
CCCCCCCCCCCCCCCO	inactive
O=C(O)c1cc(C(=O)O)cc(S(=O)(=O)O)c1	inactive
c1ccc2c(c1)ccc1ccccc12	inactive

Structure (SMILES)	outcome
Cc1ccc(N(C)C)cc1	inactive
O=C(O)c1ccc(C(=O)O)cc1	inactive
CCCCCCCC(=O)OC	inactive
C/C=C1/CC2C=CC1C2 (stereo not given)	inactive
O=c1[nH]c(=O)n([C@H]2CCCO2)cc1F	inactive
O=C(O)CCCC[C@@H]1SC[C@@H]2NC(=O)N[C@@H]21	inactive
c1c[nH]cn1	inactive
CCCCCOC(C)=O	inactive
C#C[C@]1(O)CC[C@H]2[C@@H]3CCC4=CC(=O)CC[C@@H]4[C@H]3CC[C@@]21C	inactive
COc1ccc(Cl)cc1C(=O)NCCc1ccc(S(=O)(=O)NC(=O)NC2CCCCC2)cc1	inactive
O=C(O)c1cc(O)c(O)c(O)c1	inactive
FC(F)(F)c1ccc(Cl)c(Cl)c1	inactive
CCC(O)OCCCOC (stereo not given)	inactive
CCCCC(CC)COC(=O)CCCCC(=O)OCC(CC)CCCC (stereo not given)	inactive
CCc1cccc(C)c1N	inactive
CC(=O)OCC(=O)[C@@]12N=C(C)O[C@@H]1C[C@H]1[C@@H]3CCC4=CC(=O)C=C[C@]4(C)[C@H]3[C@@H](O)C[C@@]12C	inactive
CCCCCC/C(C=O)=C\c1ccccc1	inactive
CCCCCCCCCCCCc1ccccc1	inactive
O=S(=O)(O)c1ccc2ccccc2c1	inactive
CC1CCC(C(C)C)C(O)C1 (stereo not given)	inactive
